Measured values taken from the supplement of paper PMC6522484.
± gives the standard deviation of the averaged measurements.

Columns and labels:
DLD1 [1] = test: cell viability (CellTiter-Glo) relative to plate median (fraction of plate median); higher = more viable cells; conditions: 5 µM; treatment time 24 h; reporter: 7TFP
In short: (§1)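 Each entry is a luminescence signal normalised to the plate median, averaged over independent replicates. The replicate count was two, and the cells were colorectal cancer lines with stable lentiviral TCF/Wnt firefly luciferase reporters exposed to library compounds at a final 5 µM for 24 h. Firefly luciferase and CellTiterGlo were measured on parallel plates.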

HCT116 = test: as above; conditions: 5 µM; treatment time 24 h; reporter: TCF4/Wnt
In short: as §1

SW480 [2] = test: as above; conditions: 5 µM; treatment time 24 h; reporter: 7TFP
In short: as §1

DLD1 [3] = test: TCF/Wnt firefly luciferase reporter signal relative to plate median (fraction of plate median); higher = higher Wnt reporter signal; conditions: 5 µM; treatment time 24 h; reporter: 7TFP
In short: as §1

SW480 [4] = test: as above; conditions: 5 µM; treatment time 24 h; reporter: 7TFP
In short: as §1

SMILES	cell viability (DLD1 [1])	cell viability (HCT116)	cell viability (SW480 [2])	TCF/Wnt firefly luciferase reporter signal (DLD1 [3])	TCF/Wnt firefly luciferase reporter signal (SW480 [4])
C[C@]12C=CC(=O)C=C1CC[C@@H]1[C@@H]2[C@@H](O)C[C@@]2(C)[C@H]1CC[C@]2(O)C(=O)COP(=O)(O)O	1.04 ± 0.021	1	0.943 ± 0.033	1.04 ± 0.14	1.06 ± 0.014
COc1ccc(-c2cc(=O)c3c(O)c(OC)c(OC)c(OC)c3o2)cc1	1.01 ± 0.032	1.04 ± 0.072	1.02 ± 0.055	0.953 ± 0.062	1.01 ± 0.021
CCCc1cc(OC)c2c(c1)OCO2	0.961 ± 0.11	0.939 ± 0.014	0.976 ± 0.049	0.958 ± 0.034	0.964 ± 0.065
CN(C)CCCN1c2ccccc2Sc2ccc(Cl)cc21	1.02 ± 0.054	0.957 ± 0.047	1.09 ± 0.14	0.928 ± 0.12	0.821 ± 0.13
CCN(CC)CCOc1ccc(C(=C(Cl)c2ccccc2)c2ccccc2)cc1	0.983 ± 0.019	0.971 ± 0.041	0.939 ± 0.073	0.914 ± 0.028	1.01 ± 0.27
C/C=C1\[C@H]2C=C(C)C[C@]1(N)c1ccc(=O)[nH]c1C2	0.965 ± 0.064	0.952 ± 0.016	1.02 ± 0.014	1.1 ± 0.17	1 ± 0.16
COc1cc(O)c(C(=O)c2ccccc2)cc1O	0.889 ± 0.07	0.84 ± 0.17	1.07 ± 0.15	0.891 ± 0.28	0.845 ± 0.12
CCCCCCCC/C=C/CCCCCCCCOP(=O)([O-])OCC[N+](C)(C)C	0.984 ± 0.052	0.886 ± 0.2	1.02 ± 0.03	0.986 ± 0.034	0.982 ± 0.018
C/C=C(\C)C(=O)[C@@H](C)/C=C(\C)[C@H]1O[C@@](O)([C@@](O)(CC)C(=O)N[C@@H]2C(=O)N3NCCC[C@@H]3C(=O)N(O)[C@@H](C)C(=O)N(C)[C@H](C)C(=O)N3NCCC[C@H]3C(=O)N[C@H]([C@H](C)O)C(=O)O[C@H]2C(C)C)CC[C@@H]1C	0.983 ± 0.053	1.01 ± 0.17	1.08	1.01 ± 0.065	1.06 ± 0.035
COc1ccc2c(c1OC)C(=O)O[C@@H]2[C@H]1c2c(cc3c(c2OC)OCO3)CCN1C	0.9895 ± 0.0092	0.879 ± 0.0099	0.995 ± 0.0014	0.973 ± 0.17	0.945 ± 0.15
N[C@@H]1CONC1=O	1.04 ± 0.11	1.05 ± 0.035	1.04 ± 0.061	1.05 ± 0.028	0.969 ± 0.21
NC(=O)c1ccccc1O	1.07 ± 0.014	0.991 ± 0.056	0.972 ± 0.014	0.993 ± 0.096	0.81 ± 0.12
NCCCCCC(=O)O	0.888 ± 0.054	1.02 ± 0.014	0.972 ± 0.083	1 ± 0.11	1.01 ± 0.081
C=C1C(=O)O[C@H]2C[C@@H]1C(OC(C)=O)C/C(C)=C/CC/C(C)=C/CC[C@@]2(C)O (stereo not given in full)	0.888 ± 0.067	0.999 ± 0.058	1.06 ± 0.014	0.885 ± 0.13	0.892 ± 0.0092
COc1ccc(/C=C/C(=O)c2ccc(O)cc2O)cc1	0.938 ± 0.088	0.947 ± 0.065	1.035 ± 0.0071	1.085 ± 0.0071	0.794 ± 0.054
O=C(O)CN(CCN(CC(=O)O)CC(=O)O)CC(=O)O.[Na+].[Na+].[Na+]	0.914 ± 0.021	0.948 ± 0.088	1.01 ± 0.035	1.02 ± 0.12	1.11 ± 0.13
COc1ccc([C@@H]2Sc3ccccc3N(CCN(C)C)C(=O)[C@@H]2OC(C)=O)cc1	0.931 ± 0.17	0.975 ± 0.028	1.01 ± 0.033	0.883 ± 0.029	0.989 ± 0.059
C=C1[C@H]2CC[C@@]3(C)[C@H](c4ccoc4)OC(=O)C[C@]13O[C@H]1C[C@H](O)C(C)(C)[C@H](CC(=O)OC)[C@]12C [3-DEOXY-3beta-HYDROXYANGOLENSIC ACID METHYL ESTER]	1.01 ± 0.061	0.958 ± 0.1	1.05 ± 0.11	1.06 ± 0.05	0.952 ± 0.035
CC[C@H]1OC(=O)[C@H](C)[C@@H](O[C@H]2C[C@@](C)(OC)[C@@H](O)[C@H](C)O2)[C@H](C)[C@@H](O[C@@H]2O[C@H](C)C[C@H](N(C)C)[C@H]2O)[C@](C)(O)C[C@@H](C)CN(C)[C@H](C)[C@@H](O)[C@]1(C)O	1.065 ± 0.0071	0.8915 ± 0.0035	1.01 ± 0.049	0.97 ± 0.1	1.04 ± 0.12
C=C(CC[C@@H](C(=O)O)[C@H]1CC[C@@]2(C)C3=C(CC[C@]12C)[C@@]1(C)CC[C@H](O)C(C)(C)[C@@H]1CC3)C(C)C [Eburicoic acid]	0.994 ± 0.052	0.923 ± 0.15	1.01 ± 0.03	0.878 ± 0.023	0.983 ± 0.013
CCCN(CCC)CCc1cccc2c1CC(=O)N2	1.02 ± 0.059	1.08 ± 0.014	1.01 ± 0.044	1.18 ± 0.092	1.07 ± 0.028
CC(=O)Nc1c(I)cc(I)c(C(=O)O)c1I	1 ± 0.16	0.987 ± 0.014	0.946 ± 0.055	0.995 ± 0.092	1.09 ± 0.099
CN1CCCN=C1COC(=O)C(O)(c1ccccc1)C1CCCCC1 (stereo not given)	1 ± 0.15	1.15 ± 0.12	1.05 ± 0.042	1.08 ± 0.042	1.065 ± 0.0071
CC1COc2c(N3CCN(C)CC3)c(F)cc3c(=O)c(C(=O)O)cn1c23 (stereo not given)	0.995 ± 0.05	1.04 ± 0.16	0.91 ± 0.0099	0.93 ± 0.075	1.01 ± 0.088
NC(=O)NC1NC(=O)NC1=O (stereo not given)	1.03 ± 0.014	1.09 ± 0.057	1.01 ± 0.03	1.02 ± 0.15	1.055 ± 0.0071
C#CC1(O)CC[C@H]2[C@@H]3CCC4=CC(=O)CC[C@@H]4[C@H]3CC[C@@]21CC (mixture of isomers)	0.925 ± 0.0014	0.875 ± 0.018	0.957 ± 0.026	1.14 ± 0.028	1.14 ± 0.035
CC(=O)O[C@@H]1CC2C(C)(C)[C@H](O)CC[C@]2(C)C2CC[C@@]3(C)[C@H](c4ccoc4)OC(=O)C4OC43[C@@]21C (stereo partly drawn) [alpha-DIHYDROGEDUNOL]	1.03 ± 0.028	1.01 ± 0.032	1.03	1.02 ± 0.18	0.954 ± 0.025
